Source: PubChem BioAssay (NCI)
This is part of a sample that, as a whole, favours compounds with a hit. Of some 83,000 tested, about 20% had one in any assay.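 Plates (96-well) were seeded with cells, treated with compound at one concentration, and incubated for 48 hours before percent growth was determined.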 Activity calls are given as the source filed them. How the source made its calls: active means growth percent below 10; inactive means the rest.

Assays:
Test in all cases: NCI-60 one-dose screen, 48 h (100 = growth as untreated, 0 = no growth, -100 = all killed)
Settings in all cases: 10 µM unless noted
NCI-H23 lung = system: NCI-H23 lung
NCI-H226 lung = system: NCI-H226 lung
NCI-H322M lung = system: NCI-H322M lung
HOP-62 NSCLC = system: HOP-62 NSCLC
NCI-H460 lung = system: NCI-H460 lung
HOP-92 NSCLC = system: HOP-92 NSCLC
NCI-H522 lung = system: NCI-H522 lung
A549/ATCC NSCLC = system: A549/ATCC NSCLC
786-0 renal = system: 786-0 renal
COLO 205 colon = system: COLO 205 colon

Measured: growth

CC(C)Nc1cc(-c2c[nH]c(C(=O)N[C@H](CO)c3cccc(Cl)c3)c2)c(Cl)cn1
inactive: NCI-H23 lung 19.9% | NCI-H226 lung 38% | NCI-H322M lung 17.5% | HOP-62 NSCLC 28.6% | NCI-H460 lung 25.2% | NCI-H522 lung 22.2% | A549/ATCC NSCLC 14.8% | 786-0 renal 42.4%
active: HOP-92 NSCLC -18.5% | COLO 205 colon -19.2%

C#Cc1cccc(Nc2ncnc3cc(OCCOC)c(OCCOC)cc23)c1
active: NCI-H322M lung 0.463% | NCI-H522 lung -6.57%
inactive: NCI-H23 lung 74.9% | NCI-H226 lung 75.4% | HOP-62 NSCLC 63% | NCI-H460 lung 55.8% | HOP-92 NSCLC 72.8% | A549/ATCC NSCLC 41.5% | 786-0 renal 57.5% | COLO 205 colon 60.8%

C#Cc1cccc(Nc2ncnc3cc(OC)c(OCCCCCCC(=O)NO)cc23)c1
active: NCI-H23 lung -31.4% | NCI-H226 lung -10.9% | NCI-H322M lung -8.88% | HOP-62 NSCLC -37.5% | NCI-H460 lung 1.24% | HOP-92 NSCLC -26.4% | NCI-H522 lung -58.2% | A549/ATCC NSCLC -32.8% | 786-0 renal -15.4% | COLO 205 colon -65%

C=CC(=O)Nc1cccc(Nc2nc(Nc3ccc(N4CCN(C(C)=O)CC4)cc3OC)ncc2C(F)(F)F)c1
active: NCI-H322M lung -28.9% | NCI-H460 lung 9.55% | HOP-92 NSCLC -18.1% | NCI-H522 lung -12% | A549/ATCC NSCLC 5.15% | 786-0 renal 8.43% | COLO 205 colon -37.4%
inactive: NCI-H23 lung 26.7% | NCI-H226 lung 26.8% | HOP-62 NSCLC 27.6%

Cc1cccc(C)c1N1C(c2ccccc2)=NNC12C=CC(=O)c1c(O)cccc12 (stereo not given)
inactive: NCI-H23 lung 30.6% | NCI-H226 lung 94.6% | NCI-H322M lung 99.3% | HOP-62 NSCLC 39.4% | NCI-H460 lung 98.2% | HOP-92 NSCLC 115% | NCI-H522 lung 54.6% | A549/ATCC NSCLC 62.4% | 786-0 renal 105% | COLO 205 colon 97.7%

Clc1nc(Cl)c2ncn(C/C=C\Cn3cnc4c(Cl)nc(Cl)nc43)c2n1
inactive: NCI-H322M lung 21.4% | HOP-62 NSCLC 23.4%
active: NCI-H23 lung 9.28% | NCI-H226 lung -59.2% | NCI-H460 lung 3.79% | HOP-92 NSCLC -34.2% | NCI-H522 lung -76.7% | A549/ATCC NSCLC -7.32% | 786-0 renal -9.15% | COLO 205 colon -41.1%

C/C(=C(/c1ccc(Cl)cc1)c1ccc(OCCN2CCCC2)cc1)c1ccccc1
inactive: NCI-H23 lung 71.2% | NCI-H226 lung 83.3% | NCI-H322M lung 82.5% | HOP-62 NSCLC 90% | NCI-H460 lung 41.5% | HOP-92 NSCLC 84.2% | NCI-H522 lung 58.9% | A549/ATCC NSCLC 66.7% | 786-0 renal 75.2% | COLO 205 colon 24.3%

COc1ncc(-c2ccc3nccc(-c4ccnnc4)c3c2)cc1NS(=O)(=O)c1ccc(F)cc1F
active: NCI-H23 lung 3.23% | NCI-H226 lung -4.7% | NCI-H322M lung -31.1% | HOP-62 NSCLC -14.1% | NCI-H460 lung 5.35% | HOP-92 NSCLC -1.41% | NCI-H522 lung -44% | A549/ATCC NSCLC -61.6% | 786-0 renal 4.21% | COLO 205 colon -83.2%

O=C(Cc1ccc(-c2ccc(OCCN3CCOCC3)cc2)cn1)NCc1ccccc1
active: HOP-62 NSCLC -3.09% | NCI-H460 lung 2.01% | NCI-H522 lung -5.77% | A549/ATCC NSCLC 4.91% | COLO 205 colon -65.3%
inactive: NCI-H23 lung 29% | NCI-H226 lung 48.8% | NCI-H322M lung 33.1% | HOP-92 NSCLC 27.6% | 786-0 renal 24.2%

CC#CC(=O)N1CCC[C@H]1c1nc(-c2ccc(C(=O)Nc3ccccn3)cc2)c2c(N)nccn12
inactive: NCI-H23 lung 96.4% | NCI-H226 lung 80.2% | NCI-H322M lung 76.6% | HOP-62 NSCLC 68.9% | NCI-H460 lung 90.4% | HOP-92 NSCLC 76.9% | NCI-H522 lung 37.1% | A549/ATCC NSCLC 48.6% | 786-0 renal 92.3% | COLO 205 colon 81.6%

O=C(O)c1ccc2c(c1)nc(Nc1cccc(Cl)c1)c1ccncc12
inactive: NCI-H460 lung 14.7% | A549/ATCC NSCLC 27.8% | 786-0 renal 17.5%
active: NCI-H23 lung 2.72% | NCI-H226 lung 3.78% | NCI-H322M lung -25.5% | HOP-62 NSCLC -1.83% | HOP-92 NSCLC -20.3% | NCI-H522 lung -35.7% | COLO 205 colon -16.8%

COc1cc(Nc2ncc3c(n2)-c2ccc(Cl)cc2C(c2c(F)cccc2OC)=NC3)ccc1C(=O)O
active: COLO 205 colon 8.87%
inactive: NCI-H23 lung 77.6% | NCI-H226 lung 63.2% | NCI-H322M lung 90.4% | HOP-62 NSCLC 50.2% | NCI-H460 lung 30.7% | HOP-92 NSCLC 115% | NCI-H522 lung 53.5% | A549/ATCC NSCLC 54.2% | 786-0 renal 89.1%

CCN(CCCOc1ccc2c(Nc3cc(CC(=O)Nc4cccc(F)c4)[nH]n3)ncnc2c1)CCOP(=O)(O)O
inactive: NCI-H23 lung 73.4% | NCI-H226 lung 93.8% | NCI-H322M lung 68.5% | HOP-62 NSCLC 56.7% | NCI-H460 lung 45% | HOP-92 NSCLC 87.6% | NCI-H522 lung 44% | A549/ATCC NSCLC 44.1% | 786-0 renal 86.5%
active: COLO 205 colon -7.95%

C1=C\COCc2cc(ccc2OCCN2CCCC2)Nc2nccc(n2)-c2cccc(c2)COC/1
active: NCI-H23 lung -17.3% | NCI-H226 lung -64.9% | NCI-H322M lung -8.53% | HOP-62 NSCLC -18.1% | NCI-H460 lung -34.5% | HOP-92 NSCLC -0.764% | NCI-H522 lung -58.1% | A549/ATCC NSCLC -17.3% | 786-0 renal 1.51% | COLO 205 colon -82%

CCn1c(-c2nonc2N)nc2c(C#CC(C)(C)O)ncc(OC[C@H]3CCCNC3)c21
inactive: NCI-H23 lung 78.7% | NCI-H226 lung 113% | NCI-H322M lung 75.2% | HOP-62 NSCLC 73% | NCI-H460 lung 56.6% | HOP-92 NSCLC 178% | NCI-H522 lung 12.7% | A549/ATCC NSCLC 87.8% | 786-0 renal 26.7% | COLO 205 colon 38.2%

CCCC(=O)OCC1OC(n2cnc3c(=S)nc[nH]c32)C(OC(=O)CCC)C1OC(=O)CCC (stereo not given)
active: NCI-H522 lung -12.7%
inactive: NCI-H23 lung 29.4% | NCI-H226 lung 32.5% | NCI-H322M lung 35.4% | HOP-62 NSCLC 24.1% | NCI-H460 lung 54.9% | HOP-92 NSCLC 17.9% | A549/ATCC NSCLC 83.9% | 786-0 renal 22.3% | COLO 205 colon 67.3%

Cc1c(CN2CCN(C(=O)[C@H](C)O)CC2)sc2c(N3CCOCC3)nc(-c3cnc(N)nc3)nc12
active: NCI-H23 lung 6.62% | NCI-H226 lung -4.64% | NCI-H322M lung -26.1% | HOP-62 NSCLC -10.3% | NCI-H460 lung 3% | HOP-92 NSCLC -24.6% | NCI-H522 lung -12.2% | A549/ATCC NSCLC -20.8% | 786-0 renal -19% | COLO 205 colon -32.3%

Cc1cc(N2CCCC2)nc(N(CCCNc2ccnc3cc(Cl)ccc23)Cc2ccc3c(c2)OCO3)n1
inactive: NCI-H23 lung 20.9% | NCI-H226 lung 50.4% | A549/ATCC NSCLC 13.2%
active: NCI-H322M lung 8.23% | HOP-62 NSCLC -17.4% | NCI-H460 lung 5.83% | HOP-92 NSCLC -36% | NCI-H522 lung -28.1% | 786-0 renal -88.8% | COLO 205 colon -73.8%

Cc1c(N)ccc(-c2ccc(N)c(C)c2S(=O)(=O)O)c1S(=O)(=O)O
inactive: NCI-H23 lung 98% | NCI-H226 lung 111% | NCI-H322M lung 108% | HOP-62 NSCLC 107% | NCI-H460 lung 112% | HOP-92 NSCLC 86.1% | NCI-H522 lung 101% | A549/ATCC NSCLC 117% | 786-0 renal 106% | COLO 205 colon 111%

CC(N)C(Cc1ccccc1)c1ccc(Cl)cc1 (stereo not given)
inactive: NCI-H23 lung 92.5% | NCI-H226 lung 89.3% | NCI-H322M lung 95.5% | HOP-62 NSCLC 56.9% | NCI-H460 lung 90.9% | HOP-92 NSCLC 56.5% | NCI-H522 lung 75.9% | A549/ATCC NSCLC 76.2% | 786-0 renal 81% | COLO 205 colon 84.4%

O=C(/C=C/c1ccc2c(c1)OCO2)c1c(O)c2ccccc2oc1=O
inactive: NCI-H23 lung 102% | NCI-H226 lung 107% | NCI-H322M lung 107% | HOP-62 NSCLC 80.9% | NCI-H460 lung 103% | HOP-92 NSCLC 103% | NCI-H522 lung 75.7% | A549/ATCC NSCLC 76.5% | 786-0 renal 99.8% | COLO 205 colon 99.3%

COc1cc2cc(NCc3ccc(F)cc3)nc(C)c2cc1OC
inactive: NCI-H23 lung 26.5% | NCI-H226 lung 48.5% | NCI-H322M lung 52.5% | HOP-62 NSCLC 54.7% | NCI-H460 lung 26.4% | HOP-92 NSCLC 25.3% | NCI-H522 lung 59.9% | A549/ATCC NSCLC 47.9% | 786-0 renal 32.2% | COLO 205 colon 34.2%

CO[C@H]1C[C@@H]2CC[C@@H](C)[C@@](O)(O2)C(=O)C(=O)N2CCCC[C@H]2C(=O)O[C@H]([C@H](C)C[C@@H]2CC[C@@H](OCCO)[C@H](OC)C2)CC(=O)[C@H](C)/C=C(\C)[C@@H](O)[C@H](OC)C(=O)[C@H](C)C[C@H](C)\C=C/C=C/C=C/1C
inactive: NCI-H23 lung 54.9% | NCI-H226 lung 48.7% | NCI-H322M lung 44.9% | HOP-62 NSCLC 41.2% | NCI-H460 lung 43.2% | HOP-92 NSCLC 45.7% | NCI-H522 lung 48.7% | A549/ATCC NSCLC 44.6% | 786-0 renal 52.6% | COLO 205 colon 55.8%

CC(C)(C)OC(=O)N1CCC(O)[C@@H](O[Si](c2ccccc2)(c2ccccc2)C(C)(C)C)[C@H]1/C=C/c1ccccc1 (stereo not given in full)
inactive: NCI-H23 lung 34.4% | NCI-H226 lung 47.9% | NCI-H322M lung 83.5% | HOP-62 NSCLC 67.4% | NCI-H460 lung 36.1% | HOP-92 NSCLC 36% | NCI-H522 lung 30.1% | A549/ATCC NSCLC 41.9% | 786-0 renal 52.2% | COLO 205 colon 49%
